# ST2 inh: inhibitors of human ST2 (IL1RL1) binding to IL-33, primary screen, biochemical, AlphaLISA. Interleukin-1 receptor-like 1 (Homo sapiens), Q01638. AlphaLISA ST2-Fc/biotin-IL-33 interaction, 1 h. inhibition, % for hits at 17 µM. actives 2.3% (n = 78,000). AID 1259354, 2018; in the data active = inhibition above about 30%
# Target sequence (Q01638 whole entry, looked up): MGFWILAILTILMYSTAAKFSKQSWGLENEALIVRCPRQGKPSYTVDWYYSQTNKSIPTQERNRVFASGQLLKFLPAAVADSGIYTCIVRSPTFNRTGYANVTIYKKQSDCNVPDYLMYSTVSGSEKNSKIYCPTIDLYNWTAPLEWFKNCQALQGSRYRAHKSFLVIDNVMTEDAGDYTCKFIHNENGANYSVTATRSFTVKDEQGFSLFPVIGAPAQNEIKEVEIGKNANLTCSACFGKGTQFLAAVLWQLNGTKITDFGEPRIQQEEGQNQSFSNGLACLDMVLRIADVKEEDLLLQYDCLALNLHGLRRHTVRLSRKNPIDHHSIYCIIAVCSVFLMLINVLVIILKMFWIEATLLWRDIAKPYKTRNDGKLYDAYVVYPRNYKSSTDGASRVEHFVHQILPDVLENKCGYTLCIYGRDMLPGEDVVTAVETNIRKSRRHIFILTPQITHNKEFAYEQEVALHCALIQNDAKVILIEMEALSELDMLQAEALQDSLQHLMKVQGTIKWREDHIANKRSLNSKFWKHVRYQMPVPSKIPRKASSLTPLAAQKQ
# Numbers without * were called inactive; i = inactive. This excerpt belongs to a sample that is enriched for hits.
SMILES,ST2 inh
CCOC(=O)C1(Cc2ccc(F)cc2F)CCCN(C(=O)Cc2nonc2C)C1 (stereo not drawn),i
O=C(NCCc1c[nH]c2ccc(OCc3ccccc3)cc12)c1ccc(Cl)cc1,i
Cc1ccsc1C(=O)N(C)CC1CCCN(CCc2ccc(Cl)cc2)C1 (stereo not drawn),i
COCCCNC(=O)c1cccn2c(=O)c3cc4ccccc4cc3nc12,30.0%*
C=CCc1cccc2cc(C(=O)Nc3cccc([N+](=O)[O-])c3)c(=O)oc12,i
CC(=O)NC[C@H]1O[C@@H](CO)[C@@H](O)[C@H]1N1CCN(c2ccccc2)CC1,37.0%*
CC(=O)N1CCC[C@H]1C(=O)N(Cc1ccco1)Cc1cccs1,i
CCOC(=O)c1c(N)n(-c2ccc(C)cc2C)c2nc3ccccc3nc12,i
Cc1nnc(NC(=O)c2ccc(C(C)C)cc2)s1,92.0%*
COc1ccc(Br)cc1CC(=O)O,i
COc1ccccc1N1CCN([C@H]2[C@@H]3OC[C@@H](O3)[C@@H](NCc3ccc(OC(F)(F)F)cc3)[C@@H]2O)CC1,i
O[C@H]1[C@H](NCc2ccc(OC(F)(F)F)cc2)[C@H]2CO[C@H](O2)[C@@H]1N1CCOCC1,64.0%*
Cc1ccccc1-n1nc2c(c1NC(=O)c1ccc(N3C(=O)CCC3=O)cc1)CSC2,i
COc1ccc(OC)c(-n2c(SCC(=O)Nc3ccc(F)cc3)nc3c(c2=O)SCC3)c1,i
CCOc1ccc(NC(=O)C(c2ccccc2)c2ccccc2)cc1,i
Cc1c(-c2cc(C(=O)N3C[C@@H]4[C@H](C3)[C@H]3CC[C@@H]4O3)no2)cnn1C,i
OC(Cc1ccc2ccccc2n1)C(Cl)(Cl)Cl (stereo not drawn),i
Cn1c(=O)n(C)c2cc(N=Cc3cc(Br)ccc3O)ccc21,31.0%*
Cc1noc(C)c1CN(C)Cc1cccn1S(=O)(=O)c1ccccc1,i
C=C(C)COc1cccc(C(=O)N2CCC(NS(C)(=O)=O)CC2)c1,i
Cc1cccc(C2=N/C(=C\c3ccco3)C(=O)O2)c1,47.0%*
COc1ccc(C(=O)Nc2ccccc2F)cc1,i
CCN1CCN(CCCNC(=O)C2CCN(c3ccc(-c4cccs4)nn3)CC2)CC1,i
Cn1c2c(c(=O)n(C)c1=O)C(c1ccccc1)C1=C(N2)c2ccccc2C1=O (stereo not drawn),i
[O-][n+]1cccc2c(Br)cc(Br)c(O)c21,30.0%*
SMILES,ST2 inh
CC(C)(C)C1CCc2onc(C(=O)Nc3cccc(Cl)c3)c2C1 (stereo not drawn),i
Cc1ccc(C(=O)Nc2ncc(S(=O)(=O)c3ccc([N+](=O)[O-])cc3)s2)cc1C,i
CSc1ccccc1NC(=O)CCCn1nc([N+](=O)[O-])c(Cl)c1C,i
COCCCN1C(=O)N(Cc2ccccc2)C(=O)C12CCN(Cc1c(F)cccc1Cl)CC2,32.0%*
Cc1cc(C)c(S(N)(=O)=O)c(C)c1,i
COc1ccc(-c2c3c(=O)n(C)c(=O)n(C)c3cn2Cc2ccccc2)cc1,i
CCCn1cc(C(=O)NC2CCC(n3cnnc3)CC2)c(C)n1 (stereo not drawn),i
CC(=O)Nc1ccccc1NC(=O)CN1CCC(Oc2cccc(C)c2)CC1,i
CCCC(=O)Nc1c2c(nn1C(C)(C)C)CSC2,i
Cc1nc(CN2CCN(C(=O)c3cc(COc4cncc(Cl)c4)on3)CC2)cs1,i
CCCOC1CCCN(C(=O)c2cc(NC(C)=O)ccc2Cl)C1 (stereo not drawn),i
N#C/C(=C\c1cccs1)c1nc(-c2ccc(Cl)cc2)cs1,46.0%*
CCn1c(C2CCCN(C(=O)c3ccc(-n4ccnc4)cc3)C2)nn(C)c1=O (stereo not drawn),i
CCN(Cc1ccc2c(c1)OC(F)(F)O2)C1CCS(=O)(=O)C1 (stereo not drawn),i
CC1=Nc2c([nH]c3ccccc23)-c2cc(C)ccc2N1,32.0%*
COc1ccc(Br)cc1/C=C1\N=C(c2ccc(OC)c([N+](=O)[O-])c2)OC1=O,i
N#CCc1nc(-c2ccccc2)cs1,i
COc1cccc(CN2CCCC(NC(=O)c3ccc4[nH]ccc4c3)C2)c1 (stereo not drawn),i
COc1cc(-c2nc(Cn3ccnc3C(C)C)c(C)o2)cc2c1OCO2,i
C=CCN(CC=C)C(=O)CN1CCN(S(=O)(=O)N2CCCC2)CC1,i
COc1ccc(C(=O)N[C@@H]2CN(C(=O)NC3CCCCC3)CCC[C@H]2O)cc1,82.0%*
COc1cc([N+](=O)[O-])ccc1NC(=O)C(c1ccccc1)c1ccccc1,i
O=C(NC1C[C@@H]1c1ccccc1)[C@@H]1CC1c1ccccc1 (stereo partly drawn),i
CC1=C(C(N)=O)C(c2cccs2)n2nc(SCc3ccccc3F)nc2N1 (stereo not drawn),i
COc1cc(C=O)ccc1OCCCOc1ccc([N+](=O)[O-])cc1,i
Cc1ccc(N=Cc2nc(-c3ccccc3)oc2O)cc1Cl,i
O=S(=O)(Nc1ccc(Oc2ccccc2)cc1)c1ccc(Cl)cc1,i
